Source: ChEMBL document CHEMBL3988442, “University of Dundee, Small-Polar-MMV Screening Library” (2021)
Screen size: about 48,000 compounds; about 13,000 (27%) showed an effect of 50% or more. This is one part of the list.

Test system: Wolbachia pipientis
Assay: Anti-Wolbachia Cell-Based Screen
Assay type: functional
Parameters: scale not given: in the data most compounds retested in dose-response had high values
Details: 5 µM

| SMILES | Percent Effect [%] |
| --- | --- |
| Cc1c(CNC(=O)C2CCCN2C(=O)C2CC2)oc2ccccc12 (stereo unspecified) | -1.359 |
| CS(=O)(=O)N1CCO[C@@H]2CCN(C(=O)c3cccs3)CC[C@H]21 | -2.724 |
| CN(C)c1nc2c(c(=O)[nH]1)Cc1ccccc1OC2 | -4.691 |
| CC(C)(C)c1ncc(C(=O)NCCNC(=O)c2cccs2)s1 | 110.8 |
| Cn1cnn(Cc2c(F)cccc2Br)c1=O | 12.84 |
| CC(C)CN1Cc2cccc(NC(=O)Cc3ccon3)c2C1 | -9.701 |
| COCCNC(=O)Nc1cc2c(cc1SC)OCCO2 | 8.638 |
| CCOc1cccc(C2CC(=O)NCc3nc(N)sc32)c1 (stereo unspecified) | 2.31 |
| O=C(Cc1ccc(F)cc1)NCCNCc1cccc(O)c1 | 75.28 |
| CCc1cc(N2CCC(NCCc3ccccc3F)CC2)nc(C)n1 | 82.1 |
| CCc1ccc2c(c1)C(CCNC(=O)c1sccc1C)C(=O)N2 (stereo unspecified) | -0.3397 |
| CC(C#N)CNC(=O)Nc1ccc(-c2cc[nH]n2)cc1 (stereo unspecified) | -10.22 |
| CC(C)c1ncncc1C(=O)N1CCN(Cc2cccnc2)CC1 | 115.2 |
| Cc1nc(CC(=O)N2c3ccccc3OCC2C)cs1 (stereo unspecified) | -16.16 |
| COCCn1cnc2ccc(NC(=O)c3c(C)noc3C)cc2c1=O | 114.6 |
| Cc1nc(C)n(CC2CCCN(CCOc3ccc(F)cc3)C2)n1 (stereo unspecified) | 98.89 |
| Cc1cnc2n(c1=O)C(CC(=O)NCc1ccccc1Cl)CS2 (stereo unspecified) | 121.9 |
| CC(C)N1CCC(CNCc2c[nH]nc2C(C)(C)C)C1 (stereo unspecified) | 9.105 |
| O=C(c1ccc[nH]1)N1C[C@H]2CC[C@@H]1CN(C1Cc3ccccc3C1)C2 | -8.418 |
| CC(C(=O)N(C)C)N1CCc2onc(-c3cccc(F)c3)c2C1 (stereo unspecified) | -12.34 |
| Cc1ccc2nc(C(=O)N3CC(c4cccnc4)C3)cn2c1 | 95.05 |
| CS(=O)(=O)N1CCCC1c1ccnc2nccn12 (stereo unspecified) | 122.4 |
| CCN(Cc1cccc(Cl)c1)Cn1nc(C)c2c(C)onc2c1=O | 4.514 |
| COCCN(Cc1ccc(F)cc1Cl)C(=O)c1c(C)noc1C | -7.474 |

| SMILES | Percent Effect [%] |
| --- | --- |
| CSc1nccc(NCC2CNCCOC2)n1 (stereo unspecified) | 0.1221 |
| CCn1cnnc1CNC(=O)N1CCN(C(C)C)CC1 | 131.3 |
| CS(=O)(=O)N1CCCC12CCCN(C(=O)c1ccc3[nH]ccc3c1)C2 (stereo unspecified) | 11.97 |
| CN(CC(=O)Nc1ccccc1)C(=O)CN(C)c1ccc(Cl)cn1 | -3.187 |
| CCCN1CCN(C(=O)c2ccc3ccccc3n2)[C@H]2CS(=O)(=O)C[C@H]21 | 2.901 |
| O=C1CNc2ncnc(Nc3cnn(Cc4cccc(F)c4)c3)c2N1 | 115.2 |
| COCCOCC(=O)NC(C#N)c1c(F)cccc1Cl (stereo unspecified) | -1.788 |
| O=C(CC1CC1)NCc1cc(=O)n2c(n1)CN(Cc1ccoc1)CCC2 | 68.76 |
| CCNC(=O)[C@@H]1C[C@H](N)CN1Cc1ccc2cccc(Cl)c2n1 | 33.76 |
| CO[C@@H]1CCN(Cc2nccn2C)[C@H]1Cc1cccnc1.O=C(O)C(F)(F)F.O=C(O)C(F)(F)F | 5.954 |
| Cc1c(-c2cnn(C)c2)nc(N)c(C#N)c1-c1ccc(CO)o1 | 0.3251 |
| Cc1nnc(NC(=O)CN2CCCC(Cn3cncn3)C2)s1 (stereo unspecified) | -2.603 |
| COc1ccc(C[C@H]2CN(Cc3ccoc3)CC[C@@H]2OC)cc1.O=C(O)C(F)(F)F | 76.48 |
| Cc1nc(CNC(=O)NCc2cccnc2N(C)C)cs1 | 95.24 |
| COc1ccc2c(c1)OCC(Cc1cnccc1N)C2 (stereo unspecified) | 13.35 |
| CCC1CCCCCN1C(=O)c1cc(C#N)c(SC)[nH]c1=O (stereo unspecified) | 95.93 |
| CC(C)NS(=O)(=O)c1ccccc1CNCc1cccc(O)c1 | -3.142 |
| Cc1oc(C)c(C(=O)NCc2ccccc2S(=O)(=O)N(C)C)c1C | -1.431 |
| Cc1cc(O)nc(C2CCCN(CCO)C2)n1 (stereo unspecified) | 175.9 |
| CN(Cc1ccco1)C(=O)C1=NN(C)C(=O)CC1 | 140.7 |
| CCCn1ncc2c(C(=O)Nc3n[nH]c(SC)n3)cc(C3CC3)nc21 | 6.515 |
| CCCOC1CCCN(C(=O)c2ccnc(N3CCN(C)CC3)c2)C1 (stereo unspecified) | -2.412 |
| CCN(CCS(=O)(=O)CC)CC1CCCO1 (stereo unspecified) | 2.463 |
| CC(C)c1nc(CN2CCCC(O)C2)cs1 (stereo unspecified) | 12.3 |

| SMILES | Percent Effect [%] |
| --- | --- |
| O=C1CC(c2ccc3c(c2)OCO3)c2cn[nH]c2N1 (stereo unspecified) | 104.3 |
| CC(C)N1CCc2[nH]nc(C(=O)N3CCOCC3)c2C1.O=C(O)C(F)(F)F.O=C(O)C(F)(F)F | -15.4 |
| CC(C)(NS(C)(=O)=O)C(=O)NCc1cccc(Br)c1 | -10.37 |
| O=C(c1cc(C2CC2)on1)N1C[C@H]2CC[C@](O)(c3ccccc3F)[C@H]2C1 | 127.6 |
| CCCc1cc(N(CCOC)CC(F)F)n2ncnc2n1 | -3.752 |
| COCCCC1(C(=O)O)CCCN(Cc2ccccc2C)C1 (stereo unspecified) | -5.241 |
| Cl.NC(=O)C1CNCCN1C(=O)COc1ccccc1 (stereo unspecified) | 142 |
| O=C(NCC1CC1)C1CCC2(CCN(C(=O)c3ccoc3)CC2)O1 (stereo unspecified) | 90.09 |
| CCn1ncc2c1CCCC2NCc1ccc(OC)c(C)c1 (stereo unspecified) | -3.93 |
| CC1N(CC2CC2)C(=O)COC12CCN(C(=O)c1ccncc1)CC2 (stereo unspecified) | -6.799 |
| Cc1ccc(CN2CCCC3(CCCC(=O)N3)C2)s1.O=C(O)C(F)(F)F (stereo unspecified) | -10.23 |
| Cc1nc2cc(C(=O)N3CCCC(n4ccnc4)C3)ccc2n1C (stereo unspecified) | 116.9 |
| COc1ccc(C2=C(C)C(N3CCc4ccccc43)=NS2(=O)=O)cc1 | 41.03 |
| COCCNC(=O)CCc1c(C)nn(-c2nc(C)c(C)c(=O)[nH]2)c1C | -2.178 |
| CN(C)Cc1cc(-c2nccn2CCc2cccnc2)ccc1O | -8.952 |
| O=C(C1SCCc2sccc21)N1CCCCC1 (stereo unspecified) | 1.977 |
| CC(C)COc1cncc(NCC(O)c2ccco2)n1 (stereo unspecified) | 9.809 |
| CCn1nnc2cc(C(=O)N3CCCC3Cn3cc(C)cn3)ccc21 (stereo unspecified) | -10.21 |
| COc1cccc2c1OCC(CNC(=O)Cc1csc(C(C)=O)c1)C2 (stereo unspecified) | -8.032 |
| CCc1nc(C2CCCN2C(=O)C2=COCC2)no1 (stereo unspecified) | -4.333 |
| CC(=O)c1cccc(OCCCC(=O)NCC2CCCN2C)c1 (stereo unspecified) | -10.21 |
| CC(=O)NCC(=O)NCC1Cn2nnc(-c3cccc(F)c3)c2CO1 (stereo unspecified) | -8.609 |
| CCNc1ncc(C(=O)NC2CCc3ccccc3C2)cn1 (stereo unspecified) | 2.788 |
| CCc1nccn1C1CCCN(C(=O)c2cc3nc(C)ccc3o2)C1 (stereo unspecified) | -10.67 |

| SMILES | Percent Effect [%] |
| --- | --- |
| Cc1cccc(CCC(=O)N2CCOCC2c2c(C)n[nH]c2C)c1 (stereo unspecified) | 9.952 |
| N#Cc1ccc(OC2CCN(CC(=O)NCC3CCCO3)CC2)cc1 (stereo unspecified) | 1.578 |
| Cc1cc(NC(=O)C(C)N2CCCN(c3nccs3)CC2)on1 (stereo unspecified) | -9.765 |
| O=C1NCC(C(=O)Nc2ncc(Cc3ccc(F)cc3)s2)N1 (stereo unspecified) | 110.5 |
| CN1CCC(c2cc(C(F)(F)F)n3ccnc3n2)CC1 | 137.1 |
| O=C(Cc1ccc(F)cc1)NCCNCC1CNc2ccnn2C1 (stereo unspecified) | -7.839 |
| COc1cc(CNCCc2nc(C)cs2)cc2c1OCCO2.Cl | -10.19 |
| CCCn1cnnc1CNC(=O)C1COc2c(cccc2OC)C1 (stereo unspecified) | -10.56 |
| CC(COc1ccccc1)NS(C)(=O)=O (stereo unspecified) | -8.999 |
| COc1cccc(Nc2nc(-c3ccncc3)nc3c2CNCC3)c1.Cl | 140.9 |
| Cc1nccc(NCc2cc3n(n2)CCCN(S(C)(=O)=O)C3)n1 | -4.835 |
| COCCc1noc(CN(C)C(=O)C2COc3ccccc3C2)n1 (stereo unspecified) | -1.856 |
| CCCN1CCC(Nc2cc(-c3ccccc3)ccc2OC)CC1 | 9.804 |
| COCCN(CCc1ccccc1)Cc1nc2c(cnn2C)c(=O)[nH]1 | 10.98 |
| Cc1ccc(CNC(=O)CC2C(=O)NCCN2Cc2ccccc2C)s1 (stereo unspecified) | 4.539 |
| CCc1nc(CN2CCOC(Cn3nc(C)nc3C)C2)no1 (stereo unspecified) | 5.512 |
| COC(C(=O)N1CCN(Cc2noc(C)n2)CC1)c1ccccc1 (stereo unspecified) | -8.523 |
| COCc1ccc(CNC(=O)C2=NN(c3ccccc3)C(=O)CN2)cc1 | -5.383 |
| O=C(Cn1cc(C(=O)O)ccc1=O)Nc1ccc(F)cc1Cl | -4.302 |
| CC1=N[C@@]2(CC[C@@H]3CN(CC(C)C)C[C@@H]32)C(=O)N1CC(C)C.O=C(O)C(F)(F)F | 10.27 |
| CCn1nc(CC(C)C)cc1C(=O)N1CC(c2ccncc2)C1 | 2.203 |
| O=C(CCCn1cncn1)N1CCC2(CCCN(CC3CC3)C2=O)C1 (stereo unspecified) | 15.06 |
| CCCc1noc(CN2CCC(C(=O)Nc3cnn(CC)c3)CC2)n1 | 112.1 |
| Cc1cnc(CN(C)C2CCN(CC(=O)Nc3c(C)n[nH]c3C)C2)o1 (stereo unspecified) | -8.354 |
